The record followed here is the supplement of paper PMC10723795.

± gives the standard deviation of the averaged measurements.

The subject of this experiment is RPE1. The experiment in a line: nucleolar normality score relative to DMSO (fraction of DMSO control); RPE1 is a non-cancer human cell line; higher = more normal nucleoli (less nucleolar stress). How it is done: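 Selected screen hits were validated in hTERT lines (BJ5TA, CHON-002, RPE1) and cancer lines (DLD1, HCT116). Cells were immunostained for nucleolin and UBF and the nucleolar normality score was measured per field of view, with 4 fields per drug. Scores are normalized to each cell line's own DMSO control. Dose and time are not stated for this panel.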
`CC[C@@]1(O)C(=O)OCc2c1cc1n(c2=O)Cc2cc3ccccc3nc2-1` [Camptothecin] gave a nucleolar normality score of 0.413 ± 0.024.
